In PubChem BioAssay (NCATS):
Several values for one entry are separate records, joined by “and”; a condition that tells them apart may be missing. Identical values can stand only once. Inconclusive results are not listed. Activity calls are given as the source filed them. Unless noted, the call rests on the fitted dose curve; in most records, active means well fitted curve in the direction sought with a large enough effect; inconclusive means small, poorly fitted or top-dose-only effect, or another doubt; inactive means no such curve, though single readings can be large; an effect the other way counts as inactive or inconclusive.

Tests used:
[1] = biological target: Mitogen-activated protein kinase 10 (Mus musculus) (UniProt Q61831); assay: JNK3 AlphaScreen Assay (AID 530; active means well fitted curve in either direction with a large enough effect, not every such curve was filed as active;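 further: kinase came from lysate of stimulated human HepG2 cells; signal reports phosphorylation of biotinylated GST-cJun 1-79 at Ser73 with 10 µM ATP; on the % scale 0 is the no-effect control and ±100 the full control effect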)
Procedure, shortened: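 qHTS titrations with 15 min compound pre-incubation before adding ATP (10 uM final). Read-out: AlphaScreen of Ser73-phosphorylated biotin-GST-cJun using HepG2 lysate JNK3 activated by IL-1β and TNFα.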

[2] = Cell Viability - Mesenchymal (AID 546);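 further: cells exposed to compound for 40 hours before reading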
Procedure, shortened: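 CellTiter-Glo luminescence (intracellular ATP, 20 min room temperature) after 40 hr compound exposure at 37 °C of 1000 glomerulus-derived human kidney mesenchymal cells/well; AC50 values obtained by fitting qHTS concentration-response data to the Hill equation.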

[3] = Cellular Toxicity (caspase-3) Jurkat (AID 655); conditions: Jurkat caspase-3 activation, luminescence; caspase-3 activation: at 92.2 µM (top of the series), DMSO = 0%, tamoxifen = 100%;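 further: cells exposed to compound for 16 h at 37 °C before reading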
Procedure, shortened: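 qHTS in human Jurkat T-cell leukemia line: 16 hr compound treatment at 37 °C, caspase-3/7 activity measured by Caspase-Glo luminescence. AC50 derived from Hill equation.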

[4] = Cellular Toxicity (caspase-3) BJ (AID 658);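 further: cells exposed to compound for 16 hours; 0% = DMSO basal and 100% = 10 µM staurosporine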
Procedure, shortened: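 Caspase-Glo 3/7 luminescence, read 1 hr after reagent at room temperature, in normal BJ fibroblasts exposed 16 hours at 37 °C. AC50 values from Hill-equation concentration-response, scaled between DMSO basal and 10 uM staurosporine as 100%.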

[5] = Cellular Toxicity (caspase-3) MRC-5 (AID 659);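 further: 0% = DMSO basal and 100% = 10 µM staurosporine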
Procedure, shortened: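 Luminescent Caspase-Glo 3/7 read-out (1 h, room temperature) after a 16 h, 37 °C compound exposure of MRC-5 lung fibroblasts at 1500 cells/well. Concentration-response AC50 from Hill equation; 0% DMSO, 100% 10 uM staurosporine.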

[6] = biological target: Cytochrome P450 3A4 (Homo sapiens) (UniProt P08684); assay: qHTS Assay for Inhibitors and Substrates of Cytochrome P450 3A4 (AID 884); further: on the % scale 0 is the no-effect control and ±100 the full control effect; nearly all actives have a fitted effect of over 50% in size
Sequence of Cytochrome P450 3A4 (Homo sapiens) (P08684 whole entry, looked up): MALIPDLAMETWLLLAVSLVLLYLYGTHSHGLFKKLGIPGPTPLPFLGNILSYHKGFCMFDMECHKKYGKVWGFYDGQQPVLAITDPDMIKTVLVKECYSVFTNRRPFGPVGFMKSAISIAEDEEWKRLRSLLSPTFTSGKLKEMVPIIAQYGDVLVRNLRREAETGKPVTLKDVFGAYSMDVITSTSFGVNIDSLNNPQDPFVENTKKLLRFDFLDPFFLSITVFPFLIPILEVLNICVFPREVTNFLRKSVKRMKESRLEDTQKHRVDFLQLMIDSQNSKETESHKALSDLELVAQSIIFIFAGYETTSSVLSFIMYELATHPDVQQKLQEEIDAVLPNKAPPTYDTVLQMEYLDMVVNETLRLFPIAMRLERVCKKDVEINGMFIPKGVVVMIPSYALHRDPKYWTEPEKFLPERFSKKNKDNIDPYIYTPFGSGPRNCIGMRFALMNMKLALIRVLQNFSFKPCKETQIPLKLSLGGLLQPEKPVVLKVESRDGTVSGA
Procedure, shortened: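 Luminescent readout of luciferin produced by CYP3A4 (20 nM) dealkylation of Luciferin-PPXE, 25 uM (its KM). NADPH-driven reaction ran 60 min at RT after 10 min compound preincubation; data scaled to 57 uM ketoconazole as 100% inhibition.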

[7] = Cell Viability - LYMP2-001 (AID 921);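 further: 0% = DMSO only and full inhibition = tetraoctylammonium bromide control wells; nearly all actives have a fitted effect of over 70% in size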
Procedure, shortened: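 A lymphoblastoid cell line of human origin was treated with library compounds across a concentration series for 24 hours, and viable cell number was estimated from ATP-driven luciferase light output. Hill modeling gave AC50.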

[8] = MultiTox-Fluor Cytotoxicity Assay - LYMP1-002 - Live Cells (AID 955);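 further: cells exposed to compound for 16 hours; on the % scale 0 is the no-effect control and ±100 the full control effect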
Procedure, shortened: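 Cells were seeded at 2500 per well and incubated 5 hr. Compounds were then added for 16 hr at 37 C, followed by MultiTox-Fluor reagent for 60 min at room temperature and fluorescence reading of viable-cell protease signal.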

[9] = Cell Viability - LYMP2-005 (AID 967);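 further: plate controls were DMSO only for no effect and 92 µM tetraoctylammonium bromide control for full effect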
Procedure, shortened: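 Luciferase-based ATP quantitation served as the viability measure in human lymphoblastoid LYMP2-005 cells exposed to test compounds for 24 h at 37 C in complete culture medium. Potency (AC50) was obtained by fitting concentration-response curves with the Hill equation.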

[10] = Cell Viability - LYMP2-015 (AID 971);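 further: 0% = DMSO only and full effect = 92 µM tetraoctylammonium bromide; nearly all actives have a fitted effect of over 55% in size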
Procedure, shortened: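 Cells are seeded at 2500 per well and incubated 5 hr at 37 C. Compounds are added across a concentration series for 24 hr at 37 C. CellTiter-Glo is added, and luminescence is read after 30 min at room temperature.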

[11] = biological target: Thyroid hormone receptor beta (Homo sapiens) (UniProt P10828); assay: qHTS assay for small molecule agonists of thyroid hormone receptor beta signaling (AID 588545; calls by dose curve;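 further: 0% = DMSO only and 100% = 10 nM T3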)
Sequence of Thyroid hormone receptor beta (Homo sapiens) (P10828 whole entry, looked up): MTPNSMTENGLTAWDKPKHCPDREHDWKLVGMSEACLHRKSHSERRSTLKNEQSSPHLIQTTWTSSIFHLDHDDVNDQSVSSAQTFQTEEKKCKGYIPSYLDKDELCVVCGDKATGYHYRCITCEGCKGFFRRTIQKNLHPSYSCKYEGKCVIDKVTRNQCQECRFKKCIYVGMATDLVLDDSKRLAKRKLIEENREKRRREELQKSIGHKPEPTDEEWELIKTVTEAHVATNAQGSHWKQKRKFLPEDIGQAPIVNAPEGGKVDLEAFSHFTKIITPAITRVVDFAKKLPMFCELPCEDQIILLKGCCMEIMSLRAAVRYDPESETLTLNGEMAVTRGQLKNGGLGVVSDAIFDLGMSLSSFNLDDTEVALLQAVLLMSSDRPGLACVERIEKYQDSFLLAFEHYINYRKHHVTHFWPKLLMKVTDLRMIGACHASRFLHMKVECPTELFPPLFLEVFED
Procedure, shortened: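 Compounds were tested as agonists in TR-UAS-bla-GripTite HEK 293 cells. After 18 hrs at 37 C, CCF4 substrate was added and fluorescence read after 2 hrs at room temperature.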

[12] = qHTS assay for small molecule antagonists of retinoid X receptor alpha signaling (AID 588546; active means well fitted inhibition curve with a large enough effect in the signal ratio, with a control signal flat, not every such curve was filed as active; the % refers to the signal ratio;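 further: cells stimulated with 9-cis-retinoic acid as agonist; on the % scale 0 is the no-effect control and ±100 the full control effect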); conditions: HEK293T RXRa-UAS-bla, beta-lactamase ratio, antagonist mode; measured here: W530 green channel, cytotoxicity proxy
Procedure, shortened: (§1)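 Beta-lactamase reporter inhibition, read as CCF4 fluorescence ratio (ex 405, em 460/530 nm) after 2 h at RT. HEK293T UAS-bla cells, 2500/well, were stimulated with 9-cis-RA at 500 or 100 nM final alongside test compound for 18 h at 37 C.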

[13] = biological target: Retinoic acid receptor RXR-alpha (Homo sapiens) (UniProt P19793); assay: as above; conditions: HEK293T RXRa-UAS-bla, beta-lactamase ratio, antagonist mode
Sequence of Retinoic acid receptor RXR-alpha (Homo sapiens) (P19793 whole entry, looked up): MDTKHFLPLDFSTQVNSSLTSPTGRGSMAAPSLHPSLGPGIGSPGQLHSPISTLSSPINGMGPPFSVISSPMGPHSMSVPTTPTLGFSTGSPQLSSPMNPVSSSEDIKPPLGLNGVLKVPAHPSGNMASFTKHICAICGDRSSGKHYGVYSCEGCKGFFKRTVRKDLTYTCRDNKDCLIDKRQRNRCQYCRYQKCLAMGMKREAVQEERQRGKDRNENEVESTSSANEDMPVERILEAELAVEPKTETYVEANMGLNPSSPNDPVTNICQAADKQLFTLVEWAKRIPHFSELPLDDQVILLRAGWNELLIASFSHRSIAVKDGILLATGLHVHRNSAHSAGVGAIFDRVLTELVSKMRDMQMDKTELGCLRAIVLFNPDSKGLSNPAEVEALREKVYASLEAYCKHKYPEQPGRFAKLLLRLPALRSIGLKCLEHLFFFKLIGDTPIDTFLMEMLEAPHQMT
Procedure, shortened: as §1

[14] = biological target: Voltage-gated inwardly rectifying potassium channel KCNH2 (Homo sapiens) (UniProt Q12809); assay: qHTS Assay for Small Molecule Inhibitors of the Human hERG Channel Activity (AID 588834);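 further: top concentration of the series differs between compounds; on the % scale 0 is the no-effect control and ±100 the full control effect; lower thallium flux fluorescence means stronger hERG block; nearly all actives have a fitted effect of over 50% in size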
Sequence of Voltage-gated inwardly rectifying potassium channel KCNH2 (Homo sapiens) (Q12809 whole entry, looked up): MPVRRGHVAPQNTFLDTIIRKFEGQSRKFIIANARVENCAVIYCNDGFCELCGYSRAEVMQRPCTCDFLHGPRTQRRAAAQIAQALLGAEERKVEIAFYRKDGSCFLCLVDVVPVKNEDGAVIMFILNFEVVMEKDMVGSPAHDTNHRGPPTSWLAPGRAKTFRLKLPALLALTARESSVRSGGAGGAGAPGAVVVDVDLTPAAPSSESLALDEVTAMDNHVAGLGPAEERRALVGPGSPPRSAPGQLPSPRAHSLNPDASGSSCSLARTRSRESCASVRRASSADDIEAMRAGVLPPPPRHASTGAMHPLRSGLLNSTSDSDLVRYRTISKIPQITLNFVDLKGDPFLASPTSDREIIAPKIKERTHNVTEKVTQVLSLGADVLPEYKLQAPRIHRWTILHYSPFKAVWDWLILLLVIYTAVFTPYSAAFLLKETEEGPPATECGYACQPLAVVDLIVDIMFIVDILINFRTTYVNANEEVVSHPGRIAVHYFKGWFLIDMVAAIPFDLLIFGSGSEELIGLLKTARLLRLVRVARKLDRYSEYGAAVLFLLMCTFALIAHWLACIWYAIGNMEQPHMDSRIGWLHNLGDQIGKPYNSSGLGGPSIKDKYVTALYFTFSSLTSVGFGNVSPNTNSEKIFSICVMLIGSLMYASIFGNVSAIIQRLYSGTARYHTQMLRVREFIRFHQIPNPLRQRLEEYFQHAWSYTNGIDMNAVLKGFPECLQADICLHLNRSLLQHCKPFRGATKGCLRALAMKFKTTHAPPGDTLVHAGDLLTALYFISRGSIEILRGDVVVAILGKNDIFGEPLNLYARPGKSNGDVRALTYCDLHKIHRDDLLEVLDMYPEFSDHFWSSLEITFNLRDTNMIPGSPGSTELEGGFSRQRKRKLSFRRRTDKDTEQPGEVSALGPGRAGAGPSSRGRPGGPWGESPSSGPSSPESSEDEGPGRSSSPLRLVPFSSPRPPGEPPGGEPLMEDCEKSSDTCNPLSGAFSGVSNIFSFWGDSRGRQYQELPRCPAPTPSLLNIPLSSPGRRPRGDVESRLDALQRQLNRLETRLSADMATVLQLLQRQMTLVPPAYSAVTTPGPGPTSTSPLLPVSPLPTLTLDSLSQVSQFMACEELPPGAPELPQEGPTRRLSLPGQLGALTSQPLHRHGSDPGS
Procedure, shortened: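 Homogeneous FluxOR thallium flux assay using hERG-expressing U2OS cells (BacMam). Compound treatment about 10 minutes preceded stimulation; reduced fluorescence taken as channel block.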

[15] = qHTS assay for small molecule disruptors of the mitochondrial membrane potential - 5 hr assay (AID 651755; calls by dose curve; further: on the % scale 0 is the no-effect control and ±100 the full control effect; nearly all actives have a fitted effect of over 40% in size)
Procedure, shortened: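 Membrane-potential dye readout: red aggregate (540 ex/590 em) versus green monomer (490 ex/535 em) fluorescence after 30 min dye loading, following 5 hr compound exposure at 37C of overnight-plated HepG2 cells.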

[16] = qHTS assay for environmental chemicals that activate the Aryl hydrocarbon Receptor (AhR) signaling pathway (AID 651777); conditions: 1A2-DRE human hepatoma cells, luciferase, 24 h; activation: stronger effect = higher value; further: % of control where 0% means no effect; nearly all actives have a fitted effect of over 15% in size
Procedure, shortened: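 Human hepatoma 1A2-DRE cells, stably carrying a dioxin response element and CYP1A2 promoter driving luciferase, were exposed to compounds for 24 hr at 37 C and 5% CO2. Luciferase signal was then read after 30 min One-Glo at room temperature.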

[17] = biological target: Nuclear receptor ROR-gamma (Homo sapiens) (UniProt P51449); assay: qHTS assay for small molecule antagonists of the retinoid-related orphan receptor gamma (ROR-gamma) signaling pathway (AID 651802);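 further: CHO cells with doxycycline-induced ROR-gamma expression; on the % scale 0 is the no-effect control and ±100 the full control effect; nearly all actives have a fitted effect of over 60% in size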
Sequence of Nuclear receptor ROR-gamma (Homo sapiens) (P51449 whole entry, looked up): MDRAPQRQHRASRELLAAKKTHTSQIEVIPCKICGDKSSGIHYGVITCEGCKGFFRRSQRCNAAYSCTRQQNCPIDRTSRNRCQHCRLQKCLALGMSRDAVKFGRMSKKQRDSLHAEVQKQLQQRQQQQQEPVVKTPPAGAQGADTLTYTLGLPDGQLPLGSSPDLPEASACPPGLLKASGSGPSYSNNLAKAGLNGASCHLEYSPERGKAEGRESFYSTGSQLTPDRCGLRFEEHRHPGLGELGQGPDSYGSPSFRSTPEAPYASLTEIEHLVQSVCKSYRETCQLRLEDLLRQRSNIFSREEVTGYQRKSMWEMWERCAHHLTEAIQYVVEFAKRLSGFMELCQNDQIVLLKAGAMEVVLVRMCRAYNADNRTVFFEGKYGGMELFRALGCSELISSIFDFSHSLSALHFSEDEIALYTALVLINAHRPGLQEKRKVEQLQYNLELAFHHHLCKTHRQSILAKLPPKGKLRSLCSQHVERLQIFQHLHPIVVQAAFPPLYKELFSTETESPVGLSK
Procedure, shortened: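 Steps: cells dispensed; compound or DMSO transferred by pin tool; doxycycline added to induce the ROR response element-driven luciferase; plates held 16hr at 37C; ONE-Glo added and luminescence measured.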

[18] = biological target: Nuclear receptor subfamily 1 group I member 2 (Rattus norvegicus) (UniProt Q9R1A7); assay: qHTS assay for small molecule activators of the rat pregnane X receptor (rPXR) signaling pathway (AID 651751; call rule not given here; further: 0% is about no effect); conditions: rPXR reporter cells, luciferase (One-Glo), 24 h
Sequence of Nuclear receptor subfamily 1 group I member 2 (Rattus norvegicus) (Q9R1A7 whole entry, looked up): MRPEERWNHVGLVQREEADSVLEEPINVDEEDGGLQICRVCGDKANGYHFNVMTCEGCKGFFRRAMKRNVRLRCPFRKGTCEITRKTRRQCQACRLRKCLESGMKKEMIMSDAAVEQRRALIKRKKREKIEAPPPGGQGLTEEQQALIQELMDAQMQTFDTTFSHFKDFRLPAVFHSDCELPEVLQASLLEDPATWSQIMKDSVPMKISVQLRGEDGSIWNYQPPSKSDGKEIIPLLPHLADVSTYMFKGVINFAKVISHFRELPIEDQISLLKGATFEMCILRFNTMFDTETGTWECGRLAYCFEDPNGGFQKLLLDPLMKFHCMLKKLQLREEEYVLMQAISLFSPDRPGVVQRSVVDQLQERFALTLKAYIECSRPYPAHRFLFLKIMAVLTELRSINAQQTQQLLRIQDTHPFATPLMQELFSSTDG

[19] = qHTS assay for small molecule activators of the human pregnane X receptor (PXR) signaling pathway (AID 720659; call rule not given here; further: 0% is about no effect)
[20] = MultiTox-Fluor Cytotoxicity Assay - LYMP1-001 - Live Cells (AID 947);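 further: 0% = DMSO only and full inhibition = tetraoctylammonium bromide control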

Cc1ccc2c(C)cccc2c1
inactive: Potency [1] | Potency [2] | caspase-3 activation [3] -1.07% | outcome [4] | outcome [5] | Potency [6] | Potency [7] | outcome [8] | Potency [9] | Potency [10] | Potency [11] | max response [13] 4.66% | Potency [14] | Potency [15] | activation [16] -0.533% | Potency [17] | max response [18] -3.71% | outcome [19]
4.96%: max response [12]

C1CC2OC2CC1C1CO1 (stereo not drawn)
inactive: Potency [1] | Potency [2] | caspase-3 activation [3] -1.28% | outcome [4] | outcome [5] | Potency [6] | Potency [7] | outcome [20] | outcome [8] | Potency [9] | Potency [10] | Potency [11] | max response [13] 10.1% and -3.3% | Potency [14] | Potency [15] | activation [16] 1.2% and -1.91% | Potency [17] | max response [18] -1.19% and -4.43% | outcome [19]
-7.13% and -27.8%: max response [12]

O=[N+]([O-])c1ccc(Cl)c(Cl)c1Cl
-8.55%: max response [12]
inactive: Potency [1] | Potency [2] | caspase-3 activation [3] -0.417% | outcome [4] | Potency [6] | Potency [7] | outcome [20] | outcome [8] | Potency [9] | Potency [10] | Potency [11] | max response [13] 7.17% | Potency [14] | Potency [15] | activation [16] -1.85% | Potency [17] | max response [18] -4.87% | outcome [19]

CC(C)CON=O
-4.96%: max response [12]
inactive: Potency [1] | Potency [2] | caspase-3 activation [3] -1.62% | outcome [4] | Potency [6] | Potency [7] | outcome [20] | outcome [8] | Potency [9] | Potency [10] | max response [13] 8.37% | Potency [14] | Potency [15] | activation [16] 1.53% | max response [18] 4.86% | outcome [19]

CCCCOC(=O)c1ccccc1N
inactive: Potency [1] | Potency [2] | caspase-3 activation [3] 1.19% | outcome [4] | Potency [6] | Potency [7] | outcome [20] | outcome [8] | Potency [9] | Potency [10] | max response [13] 6.01% | Potency [14] | Potency [15] | activation [16] 0.138% | Potency [17] | max response [18] -1.8% | outcome [19]
-0.876%: max response [12]

O=Cc1ccc2c(c1)OCO2
-8.14%: max response [12]
inactive: Potency [1] | Potency [2] | caspase-3 activation [3] -0.168% | outcome [4] | outcome [5] | Potency [6] | Potency [7] | outcome [20] | outcome [8] | Potency [9] | Potency [10] | Potency [11] | max response [13] -12.4% | Potency [14] | Potency [15] | activation [16] -0.902% | Potency [17] | max response [18] 2.27% | outcome [19]

ClC(Br)Br
inactive: Potency [1] | Potency [2] | caspase-3 activation [3] 0.0387% | outcome [4] | outcome [5] | Potency [6] | Potency [7] | outcome [20] | outcome [8] | Potency [9] | Potency [10] | Potency [11] | max response [13] 0.0478% | Potency [14] | Potency [15] | activation [16] 0.329% | Potency [17] | max response [18] 0.757% | outcome [19]
-8.78%: max response [12]
